Each structure is given as a SMILES string. Out of some 4,100 compounds screened, about 1,600 (39%) were called active. Inconclusive results (about 25%) are left out. This is one part of the list. Values without a mark were called inactive. Calls come from the whole dose curve; as a rule, active = well fitted inhibition curve with a large enough effect; inconclusive = small, poorly fitted or top-dose-only effect; inactive = no such curve, though single readings can be large or run the other way.

The values below come from PubChem BioAssay AID1347416 (National Center for Advancing Translational Sciences (NCATS), 2020).
% is set by controls: 0 for no effect and ±100 for the full control effect; potency is the fitted concentration of half-maximal effect.

The test can be described thus: qHTS Validation assay for Inhibitors of Plasmodium falciparum Dd2 growth in vitro. Note: nearly all actives have a fitted effect of over 70% in size. As to conditions: P. falciparum Dd2 in RBCs, SYBR Green growth, 72 h; series mostly up to 28.7 µM; activity change, negative = inhibition: at the top concentration. The procedure, abridged: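 P. falciparum Dd2-infected red blood cells (2.5% hematocrit, 0.3% parasitemia) grown 72 h at 37 °C under 5% O2 with compounds in a titration, 29 uM to 0.5 nM final. Growth read as SYBR Green-1 fluorescence after ~16 h lysis; artesunate 300 nM as positive control.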
For `CCn1ccc2ccc(CN3CCCC(O)(CN4CCCC4)C3)cc21` (stereo not given), the Potency was 7.5 µM (active).

Consider `Cc1ccc(C)c(NC2=C(c3ccc(C(F)(F)F)cc3)C(=O)c3ccccc32)c1`, for which the Potency is 4.73 µM (active).

Consider `Cc1nn2c(c1-c1ccccc1Oc1ccccc1)N(Cc1ccccc1O)CCC2`, for which the Potency is 4.85 µM (active).

On to `COCCCNc1nc2cc(OC)c(OC)cc2c2nc(-c3ccccc3)nn12`, for which the Potency was 0.237 µM (active).

For `Cc1ccccc1-c1cc(C(=O)N2CCC3(CC2)CC(O)CCO3)[nH]n1` (stereo not given), the “activity change, negative = inhibition” value was 14.5%.

In the case of `Cc1nc2ccc(C(=O)NCc3cc4n(n3)CCN(C(=O)N(C)C)C4)cc2o1`, the “activity change, negative = inhibition” value was 52.8%.

As for `COc1ccc(-n2nc(C3CCN([S+](=O)([O-])c4cccc(C(F)(F)F)c4)CC3)[nH]c2=O)cc1`, the “activity change, negative = inhibition” value is 0%.

As for `CNC(=O)[C@@H]1C[C@H](Oc2ccccc2)CN1C(=O)c1cc2ccccc2[nH]1`, the “activity change, negative = inhibition” value is 5.84%.

For `CN(C)c1cc[n+](CC(=O)c2ccc(Br)cc2)cc1`, the Potency is 7.5 µM (active).

In the case of `O=c1c2ccccc2sc2nc(C3CCCCC3)n(Cc3ccco3)c(=O)c12`, the Potency is 7.5 µM (active).

Consider `Cc1cccc(CC(=O)N2CCCC(n3cc(-c4nc(-c5ccccc5)no4)nn3)C2)c1` (stereo not given), for which the “activity change, negative = inhibition” value is -19.8%.

For `N#Cc1ccccc1CN1CCC([C@@H]2CNC[C@H]2CO)CC1`, the “activity change, negative = inhibition” value is 24.7%.

Take `COc1ccc(-c2ccccc2NC(=O)C2CCCN(Cc3c(O)cccc3OC)C2)cc1` (stereo not given): the Potency was 2.11 µM (active).

`CCCCSc1nnc2c(n1)OC(C)N(C(C)=O)c1ccccc1-2` (stereo not given): the “activity change, negative = inhibition” value is 9.17%.

Regarding `Cc1noc(C)c1-c1cc2cc(CN(C)C)oc2c(Nc2cccnc2)n1`, the Potency is 12.2 µM (active).

For `COc1cc(O)c(C(CCN2CCN(c3ccccc3)CC2)c2ccc3c(c2)OCO3)c(OC)c1` (stereo not given), the Potency was 0.842 µM (active).

As for `CN1C(=O)COC[C@@H]1[C@H](O)c1ccc(NC(=O)c2ccccc2)cc1`, the “activity change, negative = inhibition” value is 35% [at 43.1 µM].

As to `C/C(=N\Nc1nc(-c2ccccc2O)nc2ccccc12)c1ccccc1`, the Potency was 0.75 µM (active).

Consider `CCn1cnnc1CC1CCN(C(=O)C2CC2)CC1`, for which the “activity change, negative = inhibition” value is 15.8%.

For the compound `COc1cccc(/C=C/C(=O)Nc2ccc3nc(N4CCN(C)CC4)cc(C)c3c2)c1OC`, the Potency is 5.96 µM (active).

`O=C(CCn1c(=O)c2cccn2c2cccnc21)NCc1cccc(Br)c1`: the “activity change, negative = inhibition” value was -0.311%.

Regarding `Cc1cc(Nc2ccc(Br)cc2)n2nc(C)nc2n1`, the Potency was 7.5 µM (active).

With `Cc1cccc(C(=O)NC2CCN(c3cnn(C)c(=O)c3)CC2)c1`, the “activity change, negative = inhibition” value was 35.1%.

With `CCC(C)(C)n1nnnc1C(c1ccccc1OC)N1CCN(C(=O)c2ccco2)CC1` (stereo not given), the Potency is 15 µM (active).

Regarding `O=C(Nc1cccc(C(F)(F)F)c1)C1CCN(S(=O)(=O)c2cccc3nsnc23)CC1`, the “activity change, negative = inhibition” value was 5.55%.
